This is an account of results in PubChem BioAssay (NCI).

Assay [1] can be described thus: NCI Yeast Anticancer Drug Screen. Data for the rad50 strain (AID 155).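 Also: 0% = growth of vehicle-only cultures of the same strain.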 The settings on record: S. cerevisiae rad50 strain growth inhibition, active compounds read high. The method in brief:
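Vehicle-treated cultures provide the reference for the growth inhibition reported for compound-exposed, repair-deficient yeast.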

A short description of assay [2]: NCI Yeast Anticancer Drug Screen. Data for the mec2-1 strain (AID 157). The settings on record: S. cerevisiae mec2-1 strain, active compounds read high. The essentials: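 Growth inhibition is read against vehicle-treated controls after compound exposure of the mec2-1 yeast strain, which is defective in DNA damage repair or cell cycle control.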
Assay [3] can be described thus: NCI Yeast Anticancer Drug Screen. Data for the sgs1 mgt1 strain (AID 161).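 Also: 0% = growth of cultures given vehicle only.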 The settings on record: S. cerevisiae sgs1 mgt1 strain, active compounds read high. The essentials:
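Yeast cells carrying a defined DNA-repair defect were exposed to test compounds. Growth inhibition was measured relative to vehicle-treated controls.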

Assay [4] is described as follows: NCI Yeast Anticancer Drug Screen. Data for the cln2 rad14 strain (AID 165).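 Also: 0% = growth equal to vehicle treated cultures.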 The settings on record: S. cerevisiae cln2 rad14 strain, active compounds read high. The essentials: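 Growth inhibition, relative to vehicle-treated controls, is the read-out. The test organism is a yeast strain with defined genetic alterations, cln2 rad14.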
Assay [5] is described as follows: NCI Yeast Anticancer Drug Screen. Data for the bub3 strain (AID 167). The settings on record: S. cerevisiae bub3 mutant strain, active compounds read high. The method in brief:
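Mutant yeast screening strain plus compound; vehicle-treated cultures serve as the 0% inhibition reference.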

Assay [6] is described as follows: NCI Yeast Anticancer Drug Screen. Data for the mlh1 rad18 strain (AID 175). The note with it: S. cerevisiae mlh1 rad18 strain growth inhibition, active compounds read high. The essentials:
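Cells of a genetically altered yeast strain, deficient in DNA damage repair, were treated with compound. Their growth was then compared with that of vehicle-treated cultures to give inhibition.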

Where [7] appears, read: at 5.0 µM (retest, dose inferred, filed as 0.5).
Setting [8] is: at 50.0 µM (retest, dose inferred, filed as 5.0).

The structures appear in SMILES notation. This is part of a sample that, as a whole, favours compounds with a hit. Of some 79,000 tested, about 15% had one in any assay. Values without a mark were called inactive. Active and inactive are the calls of the source. Rule as the data show it: active = growth inhibition above about 70%; inactive = the rest.

As for `O=C1NCCCNCCCNCCCNC(=O)c2cccc1n2`, the growth inhibition was 32% in assay [1] (setting [7]); 30% in assay [1] (setting [8]); -41.7% in assay [1] (at 50.0 µM); 23% in assay [2] (setting [7]); 21% in assay [2] (setting [8]); -30.6% in assay [2] (at 50.0 µM). Also, the growth inhibition in assay [3] (setting [7]) is 21%; in assay [3] (setting [8]), 24%; in assay [3] (at 50.0 µM), -18.1%; in assay [4] (setting [7]) it was 18%; in assay [4] (setting [8]), 28%; in assay [4] (at 50.0 µM) it was 5.3%. For the same compound, the growth inhibition in assay [5] (setting [7]) was 23%; in assay [5] (setting [8]) it was 26%; in assay [5] (at 50.0 µM) it was 0.55%; in assay [6] (setting [7]) it was 29%; in assay [6] (setting [8]), 26%; in assay [6] (at 50.0 µM), -15.2%.

In the case of `N#CC1=C(C#N)Sc2nc3cc(Cl)ccc3nc2S1`, the growth inhibition in assay [1] (setting [7]) is 17%; in assay [1] (setting [8]), 99% (active); in assay [1] (at 50.0 µM), 68.7%; in assay [2] (setting [7]), 24%; in assay [2] (setting [8]), 99% (active); in assay [2] (at 50.0 µM), 91.1% (active). Further, the growth inhibition in assay [3] (setting [7]) is 30%; in assay [3] (setting [8]) it was 98% (active); in assay [3] (at 50.0 µM) it was 77.9% (active); in assay [4] (setting [7]) it was 25%; in assay [4] (setting [8]), 99% (active); in assay [4] (at 50.0 µM) it was 20.6%. The growth inhibition was 19% in assay [5] (setting [7]); 98% (active) in assay [5] (setting [8]); 41.9% in assay [5] (at 50.0 µM); 29% in assay [6] (setting [7]); 99% (active) in assay [6] (setting [8]); 94.8% (active) in assay [6] (at 50.0 µM).

As for `CCOc1cc2c(cc1Cc1c(OC)cc(OC)cc1OC)OCO2`, the growth inhibition was 5% in assay [1] (setting [7]); 27% in assay [1] (setting [8]); 46% in assay [1] (at 50.0 µM); 3% in assay [2] (setting [7]); 31% in assay [2] (setting [8]); 16.5% in assay [2] (at 50.0 µM). Moreover, the growth inhibition in assay [3] (setting [7]) was 8%; in assay [3] (setting [8]), 57%; in assay [3] (at 50.0 µM) it was 88% (active); in assay [4] (setting [7]), 4%; in assay [4] (setting [8]), 30%; in assay [4] (at 50.0 µM), 46.8%. The growth inhibition in assay [5] (setting [7]) is 4%; in assay [5] (setting [8]), 63%; in assay [5] (at 50.0 µM) it was 77.8% (active); in assay [6] (setting [7]) it was 7%; in assay [6] (setting [8]), 73% (active); in assay [6] (at 50.0 µM) it was 83.3% (active).

As for `CCOC(=O)c1cc(NC(=O)c2cc(NC(=O)c3cc(NC(=O)c4c(-c5ccccc5)noc4C)cn3C)cn2C)cn1C`, the growth inhibition is 3% in assay [1] (setting [7]); 56% in assay [1] (setting [8]); 50.3% in assay [1] (at 50.0 µM); -3% in assay [2] (setting [7]); 54% in assay [2] (setting [8]); 56.8% in assay [2] (at 50.0 µM). The growth inhibition in assay [3] (setting [7]) was 2%; in assay [3] (setting [8]), 86% (active); in assay [3] (at 50.0 µM) it was 59.1%; in assay [4] (setting [7]), -5%; in assay [4] (setting [8]) it was 29%; in assay [4] (at 50.0 µM) it was 14.8%. Also, the growth inhibition in assay [5] (setting [7]) was -4%; in assay [5] (setting [8]), 46%; in assay [5] (at 50.0 µM) it was 36.1%; in assay [6] (setting [7]), 0%; in assay [6] (setting [8]), 67%; in assay [6] (at 50.0 µM) it was 51.3%.

Consider `CC/C(Cl)=N\OC(=O)Nc1ccc(F)c(Cl)c1`, for which the growth inhibition in assay [1] (setting [7]) was -8%; in assay [1] (setting [8]), 98% (active); in assay [1] (at 50.0 µM) it was 58.5%; in assay [2] (setting [7]) it was 5%; in assay [2] (setting [8]), 96% (active); in assay [2] (at 50.0 µM) it was 84.4% (active). Further, the growth inhibition in assay [3] (setting [7]) was 36%; in assay [3] (setting [8]), 99% (active); in assay [3] (at 50.0 µM) it was 83.7% (active); in assay [4] (setting [7]), 31%; in assay [4] (setting [8]), 75% (active); in assay [4] (at 50.0 µM), 51%. For the same compound, the growth inhibition is 5% in assay [5] (setting [7]); 92% (active) in assay [5] (setting [8]); 78.2% (active) in assay [5] (at 50.0 µM); -8% in assay [6] (setting [7]); 94% (active) in assay [6] (setting [8]); 69.3% in assay [6] (at 50.0 µM).

Turning to `Cc1cc2nc3[nH]c4c(Cl)cc(Cl)cc4c3nc2cc1C`, the growth inhibition in assay [1] (setting [7]) is 26%; in assay [1] (setting [8]), 28%; in assay [1] (at 50.0 µM) it was -36.8%; in assay [2] (setting [7]), 14%; in assay [2] (setting [8]), 10%; in assay [2] (at 50.0 µM) it was -28.6%. Also, the growth inhibition in assay [3] (setting [7]) was 3%; in assay [3] (setting [8]), 3%; in assay [3] (at 50.0 µM) it was -7.3%; in assay [4] (setting [7]), -10%; in assay [4] (setting [8]) it was 5%; in assay [4] (at 50.0 µM), 56.4%. Besides, the growth inhibition is -4% in assay [5] (setting [7]); 8% in assay [5] (setting [8]); -70.8% in assay [5] (at 50.0 µM); 4% in assay [6] (setting [7]); 19% in assay [6] (setting [8]); -20.6% in assay [6] (at 50.0 µM).

On to `O=C(CC(O)(C(F)(F)F)C(F)(F)Cl)CC(O)(C(F)(F)F)C(F)(F)Cl` (stereo not given), for which the growth inhibition in assay [1] (setting [7]) is 94% (active); in assay [1] (setting [8]), 88% (active); in assay [1] (at 50.0 µM) it was 99.3% (active); in assay [2] (setting [7]), 92% (active); in assay [2] (setting [8]) it was 99% (active); in assay [2] (at 50.0 µM), 99.4% (active). Besides, the growth inhibition in assay [3] (setting [7]) was 91% (active); in assay [3] (setting [8]), 99% (active); in assay [3] (at 50.0 µM), 99.7% (active); in assay [4] (setting [7]), 89% (active); in assay [4] (setting [8]), 99% (active); in assay [4] (at 50.0 µM) it was 99% (active). Besides, the growth inhibition was 86% (active) in assay [5] (setting [7]); 99% (active) in assay [5] (setting [8]); 99.5% (active) in assay [5] (at 50.0 µM); 94% (active) in assay [6] (setting [7]); 99% (active) in assay [6] (setting [8]); 99.4% (active) in assay [6] (at 50.0 µM).

Turning to `COc1ccc(OC)c(/C=C/NC=O)c1`, the growth inhibition in assay [1] (setting [7]) is -10%; in assay [1] (setting [8]), 10%; in assay [1] (at 50.0 µM), -11.4%; in assay [2] (setting [7]), -11%; in assay [2] (setting [8]) it was -7%; in assay [2] (at 50.0 µM), 13.2%. The growth inhibition in assay [3] (setting [7]) is -12%; in assay [3] (setting [8]) it was -2%; in assay [3] (at 50.0 µM) it was -6.4%; in assay [4] (setting [7]) it was -15%; in assay [4] (setting [8]), 5%; in assay [4] (at 50.0 µM), 49.2%. Moreover, the growth inhibition was -1% in assay [5] (setting [7]); -2% in assay [5] (setting [8]); -4.35% in assay [5] (at 50.0 µM); 5% in assay [6] (setting [7]); -24% in assay [6] (setting [8]); -0.95% in assay [6] (at 50.0 µM).

`CN(C)C(=O)c1cc(Br)cc(-c2ccccc2)c1O`: the growth inhibition in assay [1] (setting [7]) is 4%; in assay [1] (setting [8]), 77% (active); in assay [1] (at 50.0 µM) it was 55.1%; in assay [2] (setting [7]), 0%; in assay [2] (setting [8]), 84% (active); in assay [2] (at 50.0 µM), 73% (active). Moreover, the growth inhibition in assay [3] (setting [7]) is 3%; in assay [3] (setting [8]), 86% (active); in assay [3] (at 50.0 µM), 75.8% (active); in assay [4] (setting [7]) it was 2%; in assay [4] (setting [8]), 63%; in assay [4] (at 50.0 µM) it was 38.6%. Moreover, the growth inhibition in assay [5] (setting [7]) is 1%; in assay [5] (setting [8]), 88% (active); in assay [5] (at 50.0 µM), 87.5% (active); in assay [6] (setting [7]), -4%; in assay [6] (setting [8]), 92% (active); in assay [6] (at 50.0 µM), 51.8%.

As to `COc1ccc2c(c1)C(=O)/C(=C/c1ccc([N+](=O)[O-])o1)CO2`, the growth inhibition in assay [1] (setting [7]) was 15%; in assay [1] (setting [8]), 99% (active); in assay [1] (at 50.0 µM) it was 97.2% (active); in assay [2] (setting [7]), 10%; in assay [2] (setting [8]), 100% (active); in assay [2] (at 50.0 µM), 38.2%. Besides, the growth inhibition was 33% in assay [3] (setting [7]); 100% (active) in assay [3] (setting [8]); 98.1% (active) in assay [3] (at 50.0 µM); 15% in assay [4] (setting [7]); 99% (active) in assay [4] (setting [8]); 57.1% in assay [4] (at 50.0 µM). The growth inhibition in assay [5] (setting [7]) was 15%; in assay [5] (setting [8]), 99% (active); in assay [5] (at 50.0 µM), 89.8% (active); in assay [6] (setting [7]) it was 78% (active); in assay [6] (setting [8]) it was 99% (active); in assay [6] (at 50.0 µM), 98.2% (active).
